# Experimental data from PubChem BioAssay (EPA / NIEHS).
# Inconclusive results are not listed. Activity calls are given as the source filed them. How the source made its calls: active means hit-call score of the fitted dose curve at least 0.9, where 1 is the maximum; inconclusive means response in the unintended direction; inactive means score below 0.9.
# Assays:
# [1] = biological target: rat Adenylate Cyclase, Forskolin Stimulated, Adcy5 (gene 64532) (UniProt Q04400); assay: NVS_ENZ_rACFSKBinding: NovaScreen (NVS) Enzymatic Assay for rat Adenylate Cyclase, Forskolin Stimulated (AID 2283232)
# Sequence of rat Adenylate Cyclase, Forskolin Stimulated, Adcy5 (gene 64532) (Q04400 whole entry, looked up): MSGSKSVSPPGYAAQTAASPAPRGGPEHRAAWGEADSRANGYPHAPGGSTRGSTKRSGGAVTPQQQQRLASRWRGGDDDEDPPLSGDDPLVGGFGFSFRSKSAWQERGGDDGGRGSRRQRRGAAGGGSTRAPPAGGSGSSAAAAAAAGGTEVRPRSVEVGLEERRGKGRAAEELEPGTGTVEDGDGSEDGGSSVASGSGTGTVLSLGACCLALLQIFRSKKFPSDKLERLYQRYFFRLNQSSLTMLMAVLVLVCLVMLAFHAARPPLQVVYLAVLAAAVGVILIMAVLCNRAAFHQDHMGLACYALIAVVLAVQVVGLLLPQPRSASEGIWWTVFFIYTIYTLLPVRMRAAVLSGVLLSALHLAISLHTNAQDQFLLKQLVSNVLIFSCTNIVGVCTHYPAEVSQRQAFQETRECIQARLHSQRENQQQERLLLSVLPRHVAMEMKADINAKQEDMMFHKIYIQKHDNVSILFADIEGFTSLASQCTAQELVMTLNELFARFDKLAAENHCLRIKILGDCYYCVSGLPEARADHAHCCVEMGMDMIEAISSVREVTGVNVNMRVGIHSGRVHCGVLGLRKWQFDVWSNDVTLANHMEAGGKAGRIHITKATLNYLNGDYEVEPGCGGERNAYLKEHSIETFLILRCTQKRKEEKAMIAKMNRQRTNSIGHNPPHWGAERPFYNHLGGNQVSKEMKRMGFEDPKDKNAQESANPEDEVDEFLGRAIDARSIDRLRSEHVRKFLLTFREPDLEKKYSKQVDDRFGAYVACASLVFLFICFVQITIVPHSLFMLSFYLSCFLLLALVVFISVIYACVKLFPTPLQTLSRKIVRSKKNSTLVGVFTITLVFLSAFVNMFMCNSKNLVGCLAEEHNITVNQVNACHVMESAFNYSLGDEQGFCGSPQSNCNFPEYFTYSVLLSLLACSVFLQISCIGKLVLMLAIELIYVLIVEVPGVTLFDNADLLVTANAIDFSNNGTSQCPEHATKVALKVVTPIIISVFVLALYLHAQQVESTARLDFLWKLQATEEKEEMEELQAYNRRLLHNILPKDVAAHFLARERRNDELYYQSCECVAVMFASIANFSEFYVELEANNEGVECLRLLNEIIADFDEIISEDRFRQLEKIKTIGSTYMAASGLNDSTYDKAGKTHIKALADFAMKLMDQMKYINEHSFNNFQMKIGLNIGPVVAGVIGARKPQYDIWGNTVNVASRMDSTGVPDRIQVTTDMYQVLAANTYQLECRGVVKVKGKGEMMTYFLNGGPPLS
# Summary of the method: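 Rat forebrain membrane preparation, cell-free, read 1 h after dosing by filter-based scintillation counting. Primary screen in duplicate at 25 uM; actives (e.g. ≥30% inhibition) rerun in concentration-response up to 50 uM; fit versus DMSO.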
# [2] = tested on: bovine Angiotensin II Receptor Type 2 (AT2), gene 407157; assay: NVS_GPCR_bAT2: NovaScreen (NVS) G Protein-Coupled Receptor Assay for bovine Angiotensin II Receptor Type 2 (AT2) (AID 2283240)
# Summary of the method: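 Radioligand displacement on bovine cerebellar membranes, 1 hour incubation, filter-based scintillation counting; loss of signal vs DMSO. Duplicate single-point screen at 25 uM, then concentration-response to 50 uM maximum.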
# [3] = biological target: bovine Dopamine Receptor (DR), Non-selective Binding, DRD1 (gene 281125) (UniProt Q95136); assay: NVS_GPCR_bDR_NonSelective: NovaScreen (NVS) G Protein-Coupled Receptor Assay for bovine Dopamine Receptor (DR), Non-selective Binding (AID 2283241)
# Summary of the method: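 Bovine striatal membranes; radioligand displacement read by filtration and scintillation counting 1 h after dosing, loss of signal vs DMSO. Screened in duplicate at 25 uM, then concentration-response for hits.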
# [4] = NVS_GPCR_bNPY_NonSelective: NovaScreen (NVS) G Protein-Coupled Receptor Assay for bovine Neuropeptide Y (NPY) Receptor, Non-selective Binding (AID 2283245)
# Summary of the method: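 Bovine hippocampal membranes incubated 1 hour with radioligand and test chemical. Bound ligand measured by filter-based scintillation counting. Single-concentration screen at 25 uM in duplicate, then concentration-response up to 50 uM.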
# [5] = tested on: guinea pig Leukotriene B4 Receptor (LTB4), gene 100379538; assay: NVS_GPCR_gLTB4: NovaScreen (NVS) G Protein-Coupled Receptor Assay for guinea pig Leukotriene B4 Receptor (LTB4) (AID 2283247)
# Summary of the method: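 Radioligand displacement on guinea pig spleen membranes, filter-based scintillation counting 2 h after dosing. Primary duplicate single point at 25 uM; hits over threshold (e.g. 30% inhibition) run in concentration-response up to 50 uM, DMSO baseline.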
# [6] = biological target: guinea pig Leukotriene D4 Receptor (LTD4), CYSLTR1 (gene 100135514) (UniProt Q2NNR5); assay: NVS_GPCR_gLTD4: NovaScreen (NVS) G Protein-Coupled Receptor Assay for guinea pig Leukotriene D4 Receptor (LTD4) (AID 2283248)
# Summary of the method: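 Radioligand displacement on guinea pig lung membranes, 1 h incubation, filtration and scintillation counting; DMSO as negative control. Duplicate 25 uM primary screen, then singleton concentration-response up to 50 uM.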
# [7] = biological target: human Serotonin, 5-Hydroxytryptamine Receptor 2A (5HT2A), HTR2A (gene 3356) (UniProt P28223); assay: NVS_GPCR_h5HT2A: NovaScreen (NVS) G Protein-Coupled Receptor Assay for human Serotonin, 5-Hydroxytryptamine Receptor 2A (5HT2A) (AID 2283249)
# Sequence of human Serotonin, 5-Hydroxytryptamine Receptor 2A (5HT2A), HTR2A (gene 3356) (P28223 whole entry, looked up): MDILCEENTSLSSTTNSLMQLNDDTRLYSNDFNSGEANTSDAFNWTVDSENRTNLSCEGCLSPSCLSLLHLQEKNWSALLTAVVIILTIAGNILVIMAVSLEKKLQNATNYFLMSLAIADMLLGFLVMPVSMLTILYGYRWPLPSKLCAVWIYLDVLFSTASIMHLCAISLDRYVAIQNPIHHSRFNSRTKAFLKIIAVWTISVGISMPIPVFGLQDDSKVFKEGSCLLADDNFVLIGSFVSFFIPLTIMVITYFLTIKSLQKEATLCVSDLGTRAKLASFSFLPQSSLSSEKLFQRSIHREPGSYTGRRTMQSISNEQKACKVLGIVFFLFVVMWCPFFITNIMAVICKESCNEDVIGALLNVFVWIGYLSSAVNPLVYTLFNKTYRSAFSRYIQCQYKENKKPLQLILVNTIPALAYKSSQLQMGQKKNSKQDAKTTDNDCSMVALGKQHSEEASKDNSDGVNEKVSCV
# Summary of the method: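 Human cortex membranes, cell-free radioligand binding; filter-based scintillation read 1.5 h after dosing. Duplicate screen at 25 uM first; displacement of specific binding (loss of signal) versus DMSO.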
# [8] = tested on: guinea pig Muscarinic, Peripheral (Mperiperal) Receptor, Non-selective Binding, gene 100379235; assay: NVS_GPCR_gMPeripheral_NonSelective: NovaScreen (NVS) G Protein-Coupled Receptor Assay for guinea pig Muscarinic, Peripheral (Mperiperal) Receptor, Non-selective Binding (AID 2283250)
# Summary of the method: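 Guinea pig bladder membranes, radioligand binding read 1 h after dosing by filter scintillation counting; loss of signal vs DMSO. Primary duplicate screen at 25 uM, then concentration-response up to 50 uM.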
# [9] = biological target: human Serotonin, 5-Hydroxytryptamine Receptor 5A (5HT5A), HTR5A (gene 3361) (UniProt P47898); assay: NVS_GPCR_h5HT5A: NovaScreen (NVS) G Protein-Coupled Receptor Assay for human Serotonin, 5-Hydroxytryptamine Receptor 5A (5HT5A) (AID 2283251)
# Sequence of human Serotonin, 5-Hydroxytryptamine Receptor 5A (5HT5A), HTR5A (gene 3361) (P47898 whole entry, looked up): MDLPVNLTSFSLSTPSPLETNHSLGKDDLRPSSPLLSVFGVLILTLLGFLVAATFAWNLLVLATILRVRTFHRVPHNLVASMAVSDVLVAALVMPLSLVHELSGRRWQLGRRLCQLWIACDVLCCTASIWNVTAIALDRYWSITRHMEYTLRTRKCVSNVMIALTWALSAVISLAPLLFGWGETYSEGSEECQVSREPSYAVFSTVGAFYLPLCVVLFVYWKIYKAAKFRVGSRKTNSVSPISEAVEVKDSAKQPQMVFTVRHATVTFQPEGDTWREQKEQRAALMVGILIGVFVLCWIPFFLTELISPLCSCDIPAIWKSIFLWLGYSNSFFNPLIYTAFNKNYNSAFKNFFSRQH
# Summary of the method: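 Cell-free radioligand displacement binding on HEK293-derived membrane protein, 1 h incubation, filter-based scintillation counting. Primary screen in duplicate at 25 uM, actives followed in concentration series; loss of signal fitted versus DMSO.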
# [10] = biological target: guinea pig Opioid, Kappa 1 Receptor (OpiateK), OPRK1 (gene 100135587) (UniProt P41144); assay: NVS_GPCR_gOpiateK: NovaScreen (NVS) G Protein-Coupled Receptor Assay for guinea pig Opioid, Kappa 1 Receptor (OpiateK) (AID 2283252);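 further: radioligand displacement from kappa opioid receptor in guinea pig cerebellar membranes; active means reduced radioligand binding relative to DMSO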
# Sequence of guinea pig Opioid, Kappa 1 Receptor (OpiateK), OPRK1 (gene 100135587) (P41144 whole entry, looked up): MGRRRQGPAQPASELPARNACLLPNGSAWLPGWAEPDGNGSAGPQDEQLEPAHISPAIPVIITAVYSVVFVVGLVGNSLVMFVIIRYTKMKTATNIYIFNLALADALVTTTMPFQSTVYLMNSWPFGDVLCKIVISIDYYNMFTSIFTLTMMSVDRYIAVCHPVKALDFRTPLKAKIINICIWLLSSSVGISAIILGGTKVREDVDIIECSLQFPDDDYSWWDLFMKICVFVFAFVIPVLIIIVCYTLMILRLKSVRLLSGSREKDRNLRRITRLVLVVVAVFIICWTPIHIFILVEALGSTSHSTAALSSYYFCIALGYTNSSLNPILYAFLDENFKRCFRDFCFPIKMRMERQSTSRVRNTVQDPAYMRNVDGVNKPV
# Summary of the method: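 Guinea pig cerebellar membranes were incubated with a radioligand for 2 h after compound addition; bound radioactivity was read by filter-based scintillation counting. Loss of specific binding relative to DMSO baseline defined activity; primary screen at 25 uM in duplicate.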
# [11] = biological target: human Serotonin, 5-Hydroxytryptamine Receptor 6 (5HT6), HTR6 (gene 3362) (UniProt P50406); assay: NVS_GPCR_h5HT6: NovaScreen (NVS) G Protein-Coupled Receptor Assay for human Serotonin, 5-Hydroxytryptamine Receptor 6 (5HT6) (AID 2283253)
# Summary of the method: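 Radioligand binding to 5HT6 in HEK293-derived membranes, cell-free, 1 h after dosing; bound ligand measured by filter-based scintillation counting. Primary screen in duplicate at 25 uM; actives retested in concentration series.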
# [12] = biological target: rat Acetylcholinesterase (AChE), Ache (gene 83817) (UniProt P37136); assay: NVS_ENZ_rAChE: NovaScreen (NVS) Enzymatic Assay for rat Acetylcholinesterase (AChE) (AID 2283233)
# Sequence of rat Acetylcholinesterase (AChE), Ache (gene 83817) (P37136 whole entry, looked up): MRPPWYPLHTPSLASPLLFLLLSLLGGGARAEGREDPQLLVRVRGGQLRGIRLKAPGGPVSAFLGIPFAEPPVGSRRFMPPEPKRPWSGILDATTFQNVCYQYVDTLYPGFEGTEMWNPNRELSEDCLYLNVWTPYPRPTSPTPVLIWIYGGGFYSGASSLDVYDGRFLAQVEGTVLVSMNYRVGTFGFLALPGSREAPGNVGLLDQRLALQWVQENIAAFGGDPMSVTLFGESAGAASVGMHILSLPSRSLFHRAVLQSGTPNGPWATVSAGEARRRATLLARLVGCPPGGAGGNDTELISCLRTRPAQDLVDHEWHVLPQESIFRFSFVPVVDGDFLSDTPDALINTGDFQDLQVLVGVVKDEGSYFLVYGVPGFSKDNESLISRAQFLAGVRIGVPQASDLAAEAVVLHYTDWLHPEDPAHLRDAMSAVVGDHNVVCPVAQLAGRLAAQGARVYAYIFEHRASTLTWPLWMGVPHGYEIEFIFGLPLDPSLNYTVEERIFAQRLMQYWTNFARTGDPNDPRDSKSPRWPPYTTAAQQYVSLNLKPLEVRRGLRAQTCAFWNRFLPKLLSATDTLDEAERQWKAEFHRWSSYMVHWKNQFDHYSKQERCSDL
# Summary of the method: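 Rat brain membrane acetylcholinesterase activity measured colorimetrically 0.33 h after compound addition, loss of signal relative to DMSO. Primary screen in duplicate at 25 uM; actives re-run as concentration-response with 50 uM top concentration.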
# [13] = biological target: rat Catechol-O-Methyl Transferase (COMT), Comt (gene 24267) (UniProt P22734); assay: NVS_ENZ_rCOMT: NovaScreen (NVS) Enzymatic Assay for rat Catechol-O-Methyl Transferase (COMT) (AID 2283235)
# Sequence of rat Catechol-O-Methyl Transferase (COMT), Comt (gene 24267) (P22734 whole entry, looked up): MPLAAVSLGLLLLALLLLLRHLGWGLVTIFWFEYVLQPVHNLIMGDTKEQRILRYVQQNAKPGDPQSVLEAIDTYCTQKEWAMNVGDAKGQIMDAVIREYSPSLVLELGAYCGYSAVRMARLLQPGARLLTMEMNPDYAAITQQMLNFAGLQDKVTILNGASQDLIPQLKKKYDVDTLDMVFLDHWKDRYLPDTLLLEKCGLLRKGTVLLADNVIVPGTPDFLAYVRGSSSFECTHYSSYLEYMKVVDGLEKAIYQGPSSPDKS
# Summary of the method: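 Cell-free enzyme activity with protein extracted from rat dorsal striatum, measured by HPLC with absorbance detection. Compounds screened at 25 uM in duplicate; actives then run in concentration-response up to 50 uM, loss of signal versus DMSO.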
# [14] = biological target: rat Monoamine Oxidase, MAO-B, Central (MAOBC), Maob (gene 25750) (UniProt P19643); assay: NVS_ENZ_rMAOBC: NovaScreen (NVS) Enzymatic Assay for rat Monoamine Oxidase, MAO-B, Central (MAOBC) (AID 2283238)
# Sequence of rat Monoamine Oxidase, MAO-B, Central (MAOBC), Maob (gene 25750) (P19643 whole entry, looked up): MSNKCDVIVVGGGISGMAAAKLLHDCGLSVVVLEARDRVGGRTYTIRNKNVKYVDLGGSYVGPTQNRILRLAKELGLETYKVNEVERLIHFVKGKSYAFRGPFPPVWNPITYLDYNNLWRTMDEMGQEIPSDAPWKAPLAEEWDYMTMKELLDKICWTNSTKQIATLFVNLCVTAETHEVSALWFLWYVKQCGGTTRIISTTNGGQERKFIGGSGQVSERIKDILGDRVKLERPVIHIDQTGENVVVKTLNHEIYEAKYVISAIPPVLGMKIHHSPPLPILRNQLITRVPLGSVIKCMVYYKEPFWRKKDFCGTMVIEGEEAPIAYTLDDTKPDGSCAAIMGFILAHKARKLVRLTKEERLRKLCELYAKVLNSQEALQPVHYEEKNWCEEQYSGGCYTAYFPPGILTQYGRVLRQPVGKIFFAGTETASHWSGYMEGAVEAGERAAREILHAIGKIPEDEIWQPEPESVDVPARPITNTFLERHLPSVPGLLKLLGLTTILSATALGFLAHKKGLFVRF
# Summary of the method: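 Rat brain tissue extract served as the cell-free MAO-B source; enzyme activity was read by scintillation counting 1.17 hours after compound addition. Loss of signal versus DMSO baseline was fitted; primary single-concentration screen at 25 uM, follow-up concentration-response up to 50 uM.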
# [15] = biological target: sheep Cyclooxygenase-1 (Cox1), PTGS1 (gene 443551) (UniProt P05979); assay: NVS_ENZ_oCOX1: NovaScreen (NVS) Enzymatic Assay for sheep Cyclooxygenase-1 (Cox1) (AID 2283239);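 further: actives reduce cyclooxygenase activity so potencies are for inhibitors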
# Sequence of sheep Cyclooxygenase-1 (Cox1), PTGS1 (gene 443551) (P05979 whole entry, looked up): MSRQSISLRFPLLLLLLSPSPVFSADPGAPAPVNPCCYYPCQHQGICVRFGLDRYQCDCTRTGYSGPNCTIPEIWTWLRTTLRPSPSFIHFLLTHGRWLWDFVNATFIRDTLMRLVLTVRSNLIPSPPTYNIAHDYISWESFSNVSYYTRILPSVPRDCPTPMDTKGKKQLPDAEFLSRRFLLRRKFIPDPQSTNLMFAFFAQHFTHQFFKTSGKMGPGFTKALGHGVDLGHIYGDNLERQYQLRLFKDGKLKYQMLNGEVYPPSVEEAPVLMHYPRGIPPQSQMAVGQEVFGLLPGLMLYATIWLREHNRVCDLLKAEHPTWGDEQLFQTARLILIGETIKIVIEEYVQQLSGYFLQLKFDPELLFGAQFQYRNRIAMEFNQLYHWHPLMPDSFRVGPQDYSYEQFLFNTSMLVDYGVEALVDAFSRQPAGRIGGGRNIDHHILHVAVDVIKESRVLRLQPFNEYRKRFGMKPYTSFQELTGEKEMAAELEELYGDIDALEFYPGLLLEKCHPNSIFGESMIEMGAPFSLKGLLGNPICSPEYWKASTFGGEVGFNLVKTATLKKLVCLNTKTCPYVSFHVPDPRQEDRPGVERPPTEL
# Summary of the method: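 COX1 from ovine seminal vesicles, activity read colorimetrically about 0.66 h after dosing. Primary screen in duplicate at 25 uM; actives retested in concentration series; loss of signal fitted versus DMSO.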
# [16] = biological target: rat Monoamine Oxidase, MAO-B, Peripheral (MAOBP), Maob (gene 25750) (UniProt P19643); assay: NVS_ENZ_rMAOBP: NovaScreen (NVS) Enzymatic Assay for rat Monoamine Oxidase, MAO-B, Peripheral (MAOBP) (AID 2283242)
# Sequence of rat Monoamine Oxidase, MAO-B, Peripheral (MAOBP), Maob (gene 25750) (P19643 whole entry, looked up): as the sequence (P19643 whole entry, looked up) above
# [17] = tested on: bovine Histamine 1 Receptor (H1), gene 281231; assay: NVS_GPCR_bH1: NovaScreen (NVS) G Protein-Coupled Receptor Assay for bovine Histamine 1 Receptor (H1) (AID 2283246)
# Summary of the method: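 Radioligand displacement on bovine cerebellar membranes, 1 h after dosing, filter-based scintillation read-out; loss of signal vs DMSO. Duplicate single-concentration screen at 25 uM, then concentration-response up to 50 uM for hits.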
# [18] = tested on: rat Monoamine Oxidase, MAO-A, Central (MAOAC), gene 29253; assay: NVS_ENZ_rMAOAC: NovaScreen (NVS) Enzymatic Assay for rat Monoamine Oxidase, MAO-A, Central (MAOAC) (AID 2283243);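 further: potency refers to inhibition seen as signal drop below DMSO baseline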
# Summary of the method: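 Inhibition of rat brain-derived MAO-A was read by scintillation counting after 1.5 h exposure. Compounds screened first at 25 uM in duplicate, then in dose series if active.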
# [19] = biological target: Adenosine receptor A1 (Bos taurus) (UniProt P28190); assay: NVS_GPCR_bAdoR_NonSelective: NovaScreen (NVS) G Protein-Coupled Receptor Assay for bovine Adenosine Receptor (AdoR), Non-selective Binding (AID 2283244)
# Summary of the method: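 Bovine striatal membranes, radioligand displacement binding, 1 h after dosing, filter-based scintillation counting. Screened in duplicate at 25 uM, then concentration-response up to 50 uM; loss of specific binding relative to DMSO.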
# [20] = biological target: rat Constitutive Nitric Oxide Synthase (CNOS), Nos1 (gene 24598) (UniProt P29476); assay: NVS_ENZ_rCNOS: NovaScreen (NVS) Enzymatic Assay for rat Constitutive Nitric Oxide Synthase (CNOS) (AID 2283236)
# Summary of the method: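 Enzyme activity in rat brain membrane preparation, read 1 h after dosing by filter-based radiometric scintillation counting. Primary screen in duplicate at 25 uM; actives (e.g., ≥30% inhibition) then run in concentration-response up to 50 uM.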
smiles,measurement,setting,value
CCC[CH2][Sn]([Cl])([CH2]CCC)[CH2]CCC,AC50,[1],41 µM (active)
same,AC50,[2],18.2 µM (active)
same,AC50,[3],9.14 µM (active)
same,AC50,[4],3.07 µM (active)
same,AC50,[5],15.8 µM (active)
same,AC50,[6],1.86 µM (active)
same,AC50,[7],32.6 µM (active)
same,AC50,[8],9.81 µM (active)
same,AC50,[9],2.07 µM (active)
same,AC50,[10],14.5 µM (active)
same,AC50,[11],5.51 µM (active)
CNC(=O)Oc1cccc2c1OC(C)(C)C2,AC50,[12],0.464 µM (active)
Cc1cc(N=Nc2ccccc2C)ccc1N,AC50,[13],0.643 µM (active)
same,AC50,[14],25 µM (active)
same,AC50,[15],11.8 µM (active)
same,outcome,[16],inactive
same,outcome,[17],inactive
CCCCCCCCOC(=O)c1ccc(C(=O)OCCCCCCCC)c(C(=O)OCCCCCCCC)c1,outcome,[12],inactive
Nc1ccc(N=Nc2ccccc2)cc1,AC50,[14],25 µM (active)
same,AC50,[15],4.49 µM (active)
same,outcome,[16],inactive
same,AC50,[18],10.6 µM (active)
same,AC50,[19],25 µM (active)
ClCCOCCCl,outcome,[15],inactive
c1ccc(NNc2ccccc2)cc1,AC50,[15],2.46 µM (active)
CC(C)(O)c1cnn2c(-c3ccc(F)c(-c4c(F)cccc4C#N)c3)cnc2n1,outcome,[1],inactive
same,outcome,[14],inactive
same,outcome,[16],inactive
CC(C)(C)OOC(=O)c1ccccc1,outcome,[14],inactive
COP(=S)(OC)SCN1C(=O)c2ccccc2C1=O,outcome,[12],inactive
same,AC50,[20],3.44 µM (active)
same,outcome,[14],inactive
same,outcome,[7],inactive
CCCCOC(=O)c1ccccc1C(=O)OCc1ccccc1,outcome,[20],inactive
CN(C)[C@@H]1C(=O)C(C(N)=O)=C(O)[C@@]2(O)C(=O)C3=C(O)c4c(O)cccc4[C@@](C)(O)[C@H]3C[C@@H]12,AC50,[13],2.73 µM (active)
same,outcome,[14],inactive
same,outcome,[15],inactive
Oc1ccc2ccc3cccc4ccc1c2c34,AC50,[13],25 µM (active)
same,AC50,[18],0.255 µM (active)
